High-throughput results as filed in PubChem BioAssay.
Only some compounds are listed: those with a hit (about 3.6% of all), similar ones and a draw of the others.
mHTT CaM bind – mutant huntingtin-calmodulin interaction inhibitors – biochemical, AlphaScreen, primary screen. P42858. AlphaScreen His-mHTT/GST-CaM binding, luminescence. inhibition, % at 15 µM. 190,000 compounds, 3.6% hits. AID 1671202, 2021;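 note: 0% = both proteins with DMSO and 100% = one protein alone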
Target sequence (P42858 whole entry, looked up, stated change not applied): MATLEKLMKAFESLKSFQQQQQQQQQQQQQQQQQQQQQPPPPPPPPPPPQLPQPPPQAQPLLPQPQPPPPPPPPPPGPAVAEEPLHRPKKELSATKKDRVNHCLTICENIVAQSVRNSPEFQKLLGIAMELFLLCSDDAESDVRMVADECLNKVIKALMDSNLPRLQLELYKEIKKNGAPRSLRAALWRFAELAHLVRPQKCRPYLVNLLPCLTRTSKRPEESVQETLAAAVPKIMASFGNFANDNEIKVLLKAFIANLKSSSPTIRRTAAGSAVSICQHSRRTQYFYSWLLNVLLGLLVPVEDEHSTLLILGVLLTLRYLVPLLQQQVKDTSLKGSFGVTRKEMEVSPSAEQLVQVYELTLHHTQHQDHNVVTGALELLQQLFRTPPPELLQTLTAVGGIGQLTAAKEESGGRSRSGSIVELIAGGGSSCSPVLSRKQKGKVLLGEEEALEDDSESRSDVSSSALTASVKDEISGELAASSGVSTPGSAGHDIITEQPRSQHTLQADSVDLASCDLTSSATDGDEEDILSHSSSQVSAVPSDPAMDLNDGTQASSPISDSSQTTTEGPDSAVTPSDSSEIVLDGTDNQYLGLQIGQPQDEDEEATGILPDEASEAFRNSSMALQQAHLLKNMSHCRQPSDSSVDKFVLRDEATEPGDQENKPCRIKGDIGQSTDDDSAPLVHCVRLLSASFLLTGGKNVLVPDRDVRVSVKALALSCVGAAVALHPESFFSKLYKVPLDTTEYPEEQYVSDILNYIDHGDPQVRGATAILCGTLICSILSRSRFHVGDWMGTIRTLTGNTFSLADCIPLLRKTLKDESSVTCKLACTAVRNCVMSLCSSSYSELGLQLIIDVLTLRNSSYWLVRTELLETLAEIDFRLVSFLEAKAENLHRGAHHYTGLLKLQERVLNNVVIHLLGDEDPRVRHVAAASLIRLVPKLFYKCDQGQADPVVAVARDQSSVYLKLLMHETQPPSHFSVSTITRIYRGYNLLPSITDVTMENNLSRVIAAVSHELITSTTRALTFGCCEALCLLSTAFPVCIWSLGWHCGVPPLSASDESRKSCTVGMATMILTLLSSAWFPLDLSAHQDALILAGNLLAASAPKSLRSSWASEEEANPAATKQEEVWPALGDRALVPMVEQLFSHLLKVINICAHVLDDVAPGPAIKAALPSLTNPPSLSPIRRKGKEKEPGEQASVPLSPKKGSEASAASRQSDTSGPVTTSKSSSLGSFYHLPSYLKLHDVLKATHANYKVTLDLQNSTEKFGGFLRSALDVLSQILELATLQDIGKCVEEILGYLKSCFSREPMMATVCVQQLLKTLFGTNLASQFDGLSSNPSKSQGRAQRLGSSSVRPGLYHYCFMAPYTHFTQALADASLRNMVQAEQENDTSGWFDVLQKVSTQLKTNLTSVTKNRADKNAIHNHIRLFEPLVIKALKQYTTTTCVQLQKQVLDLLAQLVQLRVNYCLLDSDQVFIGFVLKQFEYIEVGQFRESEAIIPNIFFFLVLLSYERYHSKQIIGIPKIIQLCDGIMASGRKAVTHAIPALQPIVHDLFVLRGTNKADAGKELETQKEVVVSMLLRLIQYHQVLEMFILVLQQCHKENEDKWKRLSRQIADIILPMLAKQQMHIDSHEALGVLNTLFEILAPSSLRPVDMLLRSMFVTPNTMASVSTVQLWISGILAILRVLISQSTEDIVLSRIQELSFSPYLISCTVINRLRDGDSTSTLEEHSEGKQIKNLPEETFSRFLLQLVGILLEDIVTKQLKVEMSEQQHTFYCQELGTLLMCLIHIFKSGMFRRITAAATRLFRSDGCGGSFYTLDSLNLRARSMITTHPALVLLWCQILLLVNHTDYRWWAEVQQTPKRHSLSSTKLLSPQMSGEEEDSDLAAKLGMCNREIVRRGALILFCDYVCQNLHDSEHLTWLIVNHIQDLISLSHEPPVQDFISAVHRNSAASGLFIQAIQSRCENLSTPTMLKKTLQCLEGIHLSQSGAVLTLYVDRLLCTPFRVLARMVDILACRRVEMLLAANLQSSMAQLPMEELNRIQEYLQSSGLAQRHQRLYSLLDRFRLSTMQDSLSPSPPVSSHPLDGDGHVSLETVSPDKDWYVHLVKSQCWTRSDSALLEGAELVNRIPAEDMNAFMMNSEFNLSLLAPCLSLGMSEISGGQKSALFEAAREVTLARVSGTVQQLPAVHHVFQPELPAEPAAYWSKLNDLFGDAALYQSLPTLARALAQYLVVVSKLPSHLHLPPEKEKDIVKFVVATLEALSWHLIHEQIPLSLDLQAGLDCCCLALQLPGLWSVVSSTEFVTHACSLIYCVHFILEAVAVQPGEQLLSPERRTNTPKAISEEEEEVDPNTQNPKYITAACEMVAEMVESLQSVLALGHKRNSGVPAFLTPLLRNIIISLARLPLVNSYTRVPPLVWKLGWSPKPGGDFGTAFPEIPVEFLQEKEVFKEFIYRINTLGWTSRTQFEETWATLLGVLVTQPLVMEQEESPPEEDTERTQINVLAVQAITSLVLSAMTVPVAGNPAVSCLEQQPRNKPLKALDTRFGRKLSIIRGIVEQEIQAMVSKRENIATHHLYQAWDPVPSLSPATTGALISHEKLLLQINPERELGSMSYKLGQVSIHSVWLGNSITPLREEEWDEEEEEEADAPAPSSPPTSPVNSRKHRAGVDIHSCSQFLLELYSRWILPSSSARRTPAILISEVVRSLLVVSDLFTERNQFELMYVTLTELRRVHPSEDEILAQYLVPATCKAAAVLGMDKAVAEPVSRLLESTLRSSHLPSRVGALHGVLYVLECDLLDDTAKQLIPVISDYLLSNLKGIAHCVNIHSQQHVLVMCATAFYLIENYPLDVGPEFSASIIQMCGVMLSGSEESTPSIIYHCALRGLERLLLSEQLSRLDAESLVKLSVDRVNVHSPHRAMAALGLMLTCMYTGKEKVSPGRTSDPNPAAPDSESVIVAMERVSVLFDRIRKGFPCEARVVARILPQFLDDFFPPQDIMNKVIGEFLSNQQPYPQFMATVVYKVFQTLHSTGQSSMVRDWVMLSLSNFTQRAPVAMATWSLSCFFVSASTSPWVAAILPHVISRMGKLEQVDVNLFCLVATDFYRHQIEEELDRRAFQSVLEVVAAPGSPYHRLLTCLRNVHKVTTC
Pf apPOL block – Pf-apPOL inhibitors, biochemical, fluorescence; Plasmodium falciparum apicoplast DNA polymerase (apPOL); Recombinant Pf-apPOL, molecular beacon fluorescence, 1.5 h; inhibition, % at 10 µM; 210,000 compounds, 0.25% hits; AID 1794808, 2022
* hit, by the source's call; i = inactive; . = no result shown. Cut-off read from the data, not from the text of the source: active = inhibition above about 50%; inactive = the rest.

SMILES	mHTT CaM bind	Pf apPOL block
COc1ccc(C(=O)NC(Nc2ccc(C)cc2C)C(Cl)(Cl)Cl)cc1 (configuration not stated)	8	3
O=c1[nH]c2ccc(S(=O)(=O)NCc3ccc4c(c3)OCO4)cc2[nH]c1=O	-2	-4
COc1cc(NC(=O)N2CCOc3ccccc32)cc(OC)c1OC	5	-11
CCOC(=O)NC(=O)C(C#N)=CNc1ccc(OC)cc1	.	-8
CC(C)(C)C(=O)N1CC=C2C(C#N)=C(N)C(C#N)(C#N)C(c3ccoc3)C2C1 (configuration not stated)	35	-1
O=C1CCC[C@@H]2C[C@@]3(C[C@@H]4CCN1[C@H]24)Nc1cc(Cl)ccc1NC3=NC1CCCCC1	30	-2
O=C1Nc2ccccc2C12NN=C(c1ccccc1O)S2 (configuration not stated)	100*	-1
Cc1c(Cl)cccc1-n1ccn2cc(-c3cccs3)nc2c1=O	0	-3
CCOC(=O)c1c(S(=O)(=O)N2CCOCC2)c(-c2ccccc2)n(-c2ccccc2)c1C	.	-9
O=C(Nc1ccccc1)N1CCc2nc(-c3ccccc3)ncc2C1	4	-6
NC(=O)c1ccc(Nc2nnc(-c3ccc(O)cc3)c3ccccc23)cc1	21	-34
OCCn1c(-c2ccc(I)cc2)csc1=Nc1ccccc1	66*	-2
COC(=O)CN1C(=O)C(=Cc2ccc(O)c(OC)c2)SC1=S	58*	-18
Cc1ccc(NC(=O)CN(C)S(=O)(=O)c2ccc3[nH]c4c(c3c2)CCCC4)c(C)c1	47	-2
O=c1[nH]c(-c2ccc(F)cc2)nc2c1CCN(S(=O)(=O)c1ccc3c(c1)CCC3)C2	-6	-5
O=C1CC(c2cccs2)CC(O)=C1C=NCCN1CCNCC1 (configuration not stated)	0	10
O=C1Nc2ccccc2C1=Nc1ccc(Nc2ccccc2)cc1	100*	2
Cc1nc2c(C(=O)NC3CCCCC3)cnn2c(C)c1Cc1cccc(Br)c1	43	-4
COc1cc(Br)cc2c1OC(c1ccc3c(c1)OCO3)C([N+](=O)[O-])=C2 (configuration not stated)	68*	-3
CC(C)(C)c1ccc(C(=O)Nc2c(-c3ccccc3)nc3sccn23)cc1	42	-3
C=CCSc1nnc2c(n1)OC(c1ccc(OCC)cc1)N(C(C)=O)c1ccccc1-2 (configuration not stated)	55*	-9
CCc1cc(C2CCCN2C(=O)Nc2cccc(C)c2C)on1 (configuration not stated)	-1	-2
O=C1c2ccccc2C(=O)C1C1(C2C(=O)c3ccccc3C2=O)C(=O)Nc2ccccc21	14	-7
Cc1ccccc1NC(=O)Cc1cn2cc(F)ccc2n1	4	-3
CC1c2cccn2CCN1C(=O)Nc1ccc(F)cc1F (configuration not stated)	10	-12
SMILES	mHTT CaM bind	Pf apPOL block
O=[N+]([O-])c1ccc(O)c(N=Cc2sc3ccccc3c2O)c1	43	-5
Cc1ccc(-c2nc(C(=O)NCCc3ccccc3)cs2)n1C	99*	1
COc1ccc(-c2cc(C(F)(F)F)n3ncc(C(=O)NC(C)c4ccccc4)c3n2)cc1OC (configuration not stated)	-6	-4
O=C1c2ccccc2NC(c2ccc(Cl)cc2)N1Cc1ccccc1 (configuration not stated)	-22	16
Cn1nc(C(=O)N2CCc3[nH]nc(-c4ccccc4)c3C2)c2ccccc21	87*	-6
Cc1cccc(N=Cc2cc3c(cc2[N+](=O)[O-])OCO3)c1C	89*	0
CC1CCc2c(sc3[nH]c(=S)n(-c4ccccc4)c(=O)c23)C1 (configuration not stated)	.	-3
O=C(SCc1cccc(C(F)(F)F)c1)c1ccc(Cl)c(Cl)c1	.	3
COc1ccc(-n2nc3c(c2NC(=O)c2ccccc2Cl)CS(=O)C3)cc1 (configuration not stated)	2	-1
O=C(COc1ccccc1Br)Nc1ccc(Cl)c(C(F)(F)F)c1	-3	71*
Fc1ccc(C2=NCCC(c3ccccc3)O2)cc1 (configuration not stated)	51*	-10
CCOc1ccc(CN(CCc2ccc3c(c2)OCO3)Cc2cc(OC)c(OC)c(OC)c2)cc1	11	-5
O=C(Nc1cccc(Cl)c1)N1CCC2(CC1)Nc1ccccc1-n1cccc12	24	-1
CCCN1CCN(C(=O)c2cc3c(s2)CCN(C(=O)c2ccc(Cl)cc2)C3)CC1	19	0
Fc1ccc(Br)cc1C1C=C(c2cccc(Br)c2)Nc2ncnn21 (configuration not stated)	13	-1
[O-]/[N+](=N/OCc1ccccc1)c1cccc(Br)c1	i	.
O=C(Nc1ccc(N2CCOCC2)cc1)c1ccccc1F	4	0
O=C(c1ccccn1)N1CCc2[nH]nc(-c3ccccc3)c2C1	-4	-10
